Measurements: ChEMBL document CHEMBL1157539, “Thousands of chemical starting points for antimalarial lead identification” (Nature, 2010)

Test system: Plasmodium falciparum
Experiment: GSK_TCMDC: Inhibition of Plasmodium falciparum 3D7 in whole red blood cells, using parasite LDH activity as an index of growth. Test compounds present at 2uM
Format: functional

**Q.** `O=C(CN1C(=O)CC1S(=O)(=O)Cc1ccco1)NCCCCCCc1ccc(F)cc1` (centres undefined) was tested. Which Inhibition did it give?
**A.** The Inhibition was 95%.

**Q.** With `CC(CC1CCCCC1)NCc1ccccc1OCCC(=O)N1CCCC1C(N)=O` (centres undefined) as the molecule, how does the Inhibition read?
**A.** The Inhibition was 97%.

**Q.** For `Cc1nc(Nc2ccc(F)cc2)nc(N2CCc3ccccc3[C@@H]2C)c1C.Cl`, which Inhibition is on record?
**A.** Its Inhibition is 92%.

**Q.** Which Inhibition does the source give for `Cl.O=C(NCCCCN1CCC(c2ccc3c(c2OCCCO)CCCC3)CC1)c1ccc(-c2ccc(C(F)(F)F)cc2)c(CO)c1` here?
**A.** The Inhibition was 95%.

**Q.** With `COc1cc2c(cc1C(F)(F)F)N(C(=O)Nc1ccc(Br)cn1)CC2` as the molecule, how does the Inhibition read?
**A.** Its Inhibition is 97%.

**Q.** For `COc1cc(CCNCC(O)c2ccc([N+](=O)[O-])c(OCc3ccccc3)c2)cc(OC)c1OC.Cl` (centres undefined), which Inhibition is on record?
**A.** The Inhibition was 98%.

**Q.** Which Inhibition does the source give for `COc1ccc(CNC(=O)Nc2cccc(-c3csc(NC(=N)N)n3)c2)cc1` here?
**A.** The Inhibition was 80%.

**Q.** Which Inhibition does the source give for `COc1cccc(-c2cc3c(NCc4ccncc4)nccc3s2)c1` here?
**A.** The Inhibition was 87%.

**Q.** With `Cc1csc2nc(C(C)c3ccc(NC(=O)c4cccs4)cc3)oc(=O)c12` (centres undefined) as the molecule, how does the Inhibition read?
**A.** Its Inhibition is 90%.

**Q.** With `O=C(NNC(=O)c1ccc(CN2CCC(c3nc4ccccc4[nH]3)CC2)cc1)Nc1ccc(Oc2ccccc2)cc1.O=C(O)C(F)(F)F` as the molecule, how does the Inhibition read?
**A.** Its Inhibition is 86%.

**Q.** With `N#Cc1cc(N(CCCOc2cccc(OC(F)(F)F)c2)Cc2ccccc2C(F)(F)F)ccc1C(F)(F)F` as the molecule, how does the Inhibition read?
**A.** The Inhibition was 94%.

**Q.** How did the Inhibition turn out when `O=C(O)CCSc1ncnc2[nH]cnc12` was run?
**A.** Its Inhibition is 100%.

**Q.** For `Cc1cc2c(cc1C(F)(F)F)N(C(=O)Nc1ccc(C(=O)NCCN3CCCC3)cc1)CC2`, which Inhibition is on record?
**A.** Its Inhibition is 100%.

**Q.** `CC1CN(c2ccc3[nH]cc(Sc4ccc(-c5cccs5)cc4)c3c2)CC(C)N1.Cl` (centres undefined) was tested. Which Inhibition did it give?
**A.** The Inhibition was 89%.
